# About 1,200 (52%) of roughly 2,300 compounds were called active. Another 34% or so got no clear call; they are omitted. The set was probably picked from earlier hits. Some of the results follow. Values without a mark were called inactive. Calls follow the shape of the dose curve; as a rule, active = well fitted inhibition curve with a large enough effect; inconclusive = small, poorly fitted or top-dose-only effect, or effect the other way; inactive = no such curve, though single readings can be large or run the other way.
# Experiment: Confirmation screen for delayed death inhibitors of the malarial parasite plastid, 48 hour incubation; also: nearly all actives have a fitted effect of over 65% in size
# Settings: P. falciparum-infected erythrocytes, luciferase growth; series mostly up to 28.7 µM; activity change, negative = inhibition: at the top concentration
# Source text: The goal of this screen is to discover new antimalarial compounds that act by inhibiting the development of the apicoplast in the malarial parasite Plasmodium falciparum. The biochemical processes that make this organelle essential for erythrocytic stage parasites are not well understood. However, antibiotics, such as azithromycin and tetracycline, which target the apicoplast translational machinery, have a potent antimalarial effect. […] We have developed a cell-based assay that measures parasite growth based on the expression of an integrated copy of a firefly luciferase reporter. To detect small molecules that cause this "delayed death phenotype, erythrocytes infected with the luciferase-expressing parasites were incubated with compounds for either one or two generations, corresponding to 48 and 96 hours, respectively. Compounds that inhibit parasite growth in the second generation, but not the first, should be enriched in antimalarials that target the apicoplast. Growth inhibition is detected by a decrease in luciferase activity. MLPCN Grant: R21 NS059500 Assay Provider: David Fidock and Eric Ekland, Columbia University Keywords: NIH Roadmap, MLPCN, MLI, MLSMR, qHTS, NCGC, qHTS, malaria, luciferase, viability
# Four microliters of culture medium (RPMI 1640 with 0.5% w/v Albumax (GIBCO), 24 mM sodium bicarbonate and 10 ug/mL gentamycin) were dispensed by a Multi-drop Combi into white solid 1536-well plates (Grenier) and 23 nL compound was added by a pin tool. Four microliters of infected erythrocytes (2% hematocrit, 0.1% parasitemia final concentration) in culture medium were dispensed and the plates incubated for 48 hours at 37 C in 5% CO2. Two microliters of luciferase detection reagent was added and luminescence was detected by a ViewLux (PerkinElmer) reader.
# % is scaled to controls: 0 for no effect and ±100 for the full control effect; potency is read from the fitted curve at half-maximal effect.
SMILES,Potency,"activity change, negative = inhibition"
CCOC(=O)c1cnc2ccccc2c1NCCc1ccc(OC)c(OC)c1,11.2 µM (active),
Cn1nnnc1Sc1ncnc2scc(-c3cccc(S(C)(=O)=O)c3)c12,12.6 µM (active),
CSC1=NC(C)(C)C=C(/C=C/c2c(Cl)cccc2Cl)N1,10 µM (active),
CC[C@@H](C(=O)[C@@H](C)[C@@H](O)[C@H](C)CCc1ccc(C)c(O)c1C(=O)O)[C@H]1O[C@](CC)([C@H]2CC[C@](O)(CC)[C@H](C)O2)C[C@@H]1C,0.708 µM (active),
C=CCNC(=O)c1onc(CSc2ccc(Cl)cc2)c1C(=O)O,,11.2%
COc1cc(/C=C(/C#N)C(=O)NCc2ccccc2)cc(OC)c1OC,14.1 µM (active),
CCCC(=O)Nc1nnc(CC(=O)N2CCCC2)s1,,4.66%
CSCCn1c(C(C)(C)C)cc(C(=O)O)c1C,,18.3%
COc1ccc(CNC(=O)c2cc(S(=O)(=O)N3CCOCC3)cn2C)cc1,,-18.3%
O=c1[nH]c(NCc2ccccc2)nc2c1CCC2,,-13.4%
Cc1ccc(C)c(SCc2noc(C(=O)NC(C)C)c2C(=O)O)c1,,-13.7%
CCN(CC)c1ccc(/C=N/NC(=S)NC)c(O)c1,10 µM (active),
O=C1/C(=C/c2ccccc2F)SC(=S)N1CC(=O)N1CCCCC1c1cccnc1 (configuration not stated),14.1 µM (active),
Nc1ccc2nc(-c3ccc(-c4nc5ccc(N)cc5[nH]4)cc3)[nH]c2c1,7.08 µM (active),
Cc1nn(-c2ccccc2)c(N2CCCC2)c1/C=N/NC(=O)c1ccccc1O,5.01 µM (active),
Cc1cc(C)n2nc(C(=O)N/N=C/c3c4ccccc4cc4ccccc34)nc2n1,8.91 µM (active),
O=C1C2CCCN2C(c2ccccc2)N1c1ccc(Cl)cc1 (configuration not stated),,-19.3%
O=C(Cc1cn2ccsc2n1)Nc1nc2c(s1)CCCC2,,-7.92%
Cc1ccn2c(NC3CCCC3)c(-c3ccccn3)nc2c1,7.08 µM (active),
CN(Cc1ccc(Cl)c(Cl)c1)C(=O)C1=CC=CN2CCS(=O)(=O)N=C12,7.94 µM (active),
CCOc1ccc(N(C(=O)c2snc(C(N)=O)c2N)C(C(=O)NCC2CCCO2)c2c[nH]c3ccccc23)cc1 (configuration not stated),3.55 µM (active),
COc1ccc(C#Cc2ccc3c(=O)c4ccccc4n(C)c3c2)cc1,10 µM (active),
CC[N+](CC)(CC)CCCCOc1ccc2c(c1)C(=O)c1cc(OCCCC[N+](CC)(CC)CC)ccc1-2,0.0398 µM (active),

SMILES,Potency,"activity change, negative = inhibition"
O=C(COC(=O)c1ccc(F)c(S(=O)(=O)N2CCOCC2)c1)Nc1ccc2[nH]c(=O)[nH]c2c1,,-10.8%
COc1ccc2nc3cc(Cl)ccc3c(Nc3cc(C(C)C)c(O)cc3C)c2c1,0.0224 µM (active),
CS(=O)(=O)Nc1ccc(C2=NN(C(=O)c3ccco3)C(c3ccc(F)cc3)C2)cc1 (configuration not stated),12.6 µM (active),
CCOc1cc(/C=C/C(=O)Nc2ccc(C(=O)NCCN(CC)CC)cc2)ccc1OCC(C)C,1.78 µM (active),
CCO[C@H]1OC(C(=O)N2CCN(Cc3ccccc3)CC2)=C[C@@H](c2ccc(C(F)(F)F)cc2)[C@@H]1CCCO,4.47 µM (active),
CN(C)c1ccc(NC(=S)NC23CC4CC(CC(C4)C2)C3)cc1,12.6 µM (active),
C=C1c2c(Cl)ccc(O)c2C(O)=C2C(=O)[C@@]3(O)C(O)=C(C(N)=O)C(=O)[C@@H](N(C)C)[C@@H]3[C@@H](O)[C@H]12,4.47 µM (active),
Cc1c(CN2CCC(CO)(CCOc3ccccc3)CC2)[nH]c2ccc(Cl)cc12,7.08 µM (active),
Cc1ccc2c(c1)N(CCC(=O)NCc1ccco1)C(=O)CO2,,-8.96%
COc1ccc(N2CCN(C3CCCN(Cc4ccc(F)cc4)C3)CC2)cc1 (configuration not stated),11.2 µM (active),
O=C(CSc1nc2nn(-c3ccccc3)c(=O)c-2c2n1CCCCC2)c1ccc(O)c(O)c1,12.6 µM (active),
O=C(O)c1cc(-c2ccc3ccccc3c2)nc2ccc(F)cc12,,-26.3%
COc1cc(/C=N/NC(=S)Nc2cccc(S(=O)(=O)N(C)C)c2)cc(OC)c1O,,-5.26%
CCc1ccc(NC(=O)CSc2nc3n[nH]c(C)c3c(=N)n2-c2cccc(OC)c2)cc1,5.62 µM (active),
CCOC(=O)Cn1nnnc1C(CC)N(Cc1cccs1)Cc1cc2ccc(OC)cc2[nH]c1=O (configuration not stated),10 µM (active),
NNC(=O)CSc1nc(-c2ccccc2)cn1-c1ccccc1,,-17%
O=C(c1ccc(CS(=O)c2ccccc2Cl)o1)N1CCN(c2ccccn2)CC1 (configuration not stated),11.2 µM (active),
Cc1nn(Cc2c(Cl)cccc2Cl)c(C)c1NC(=O)c1cc(C(C)C)on1,12.6 µM (active),
CCCc1nnc(NC(=O)CCC(=O)N2CCN(Cc3ccc(Cl)cc3)CC2)s1,12.6 µM (active),
CCCN1C(=O)c2ccccc2NC1c1ccc(OC)cc1O (configuration not stated),12.6 µM (active),
Cc1cccc(-c2ccc3ncnc(NCc4cccs4)c3c2)c1,7.08 µM (active),
CC[n+]1ccc(/C=C/c2c[nH]c3ccccc23)cc1,0.355 µM (active),
COc1ccc(Nc2cc(Cl)ccc2C(=O)O)cn1,,-43.1%

SMILES,Potency,"activity change, negative = inhibition"
O=C(COC(=O)c1ccc(O)cc1O)Nc1ccc2ccccc2c1,,34.1%
CCOc1ccc2c(c1)sc(N)[n+]2Cc1cc(C)cc2cccnc12,5.62 µM (active),
O=C(c1cccc(S(=O)(=O)N2CCc3ccccc32)c1)N1CCN(c2ccccc2)CC1,14.1 µM (active),
O=C(c1ccco1)N1CCN(C(=O)C2CCCc3c2[nH]c2ccc(Cl)cc32)CC1 (configuration not stated),14.1 µM (active),
Nc1[nH]nc2nc(NCc3ccccc3)c3c(c12)CCN(Cc1ccccc1)C3,15.8 µM (active),
COC(=O)C1=CN(Cc2ccc(F)cc2)C=C(C(=O)OC)C1c1ccc(O)c(OC)c1,11.2 µM (active),
Cn1nnnc1Sc1ncnc2scc(-c3cccs3)c12,12.6 µM (active),
COCCN(C(=O)c1ccccc1F)c1nnc(-c2ccc(OC)cc2)s1,10 µM (active),
CCCC(=O)N=C1SC2CS(=O)(=O)CC2N1c1ccc(CC)cc1 (configuration not stated),7.94 µM (active),
COc1cccc(/C=C2\SC(=S)N(CCC(=O)N3CCCCC3CCO)C2=O)c1 (configuration not stated),10 µM (active),
COc1ccc(CNCc2ccc3ccccc3c2)c(OC)c1,11.2 µM (active),
COc1ccc(OC)c(NC(=O)c2nc(S(=O)(=O)Cc3ccccc3)ncc2Cl)c1,,-17.6%
O=C(CCC1N=C2c3ccccc3N=C(SCC(=O)NCc3ccco3)N2C1=O)NCc1ccco1 (configuration not stated),,-31.8%
O=C(CCl)N1CCN(CC(=O)N2CCCC2)CC1,15.8 µM (active),
CN(CCNC(=O)c1ccc(CS(=O)(=O)c2ccc(Br)cc2)o1)CCc1ccccc1,4.47 µM (active),
Cc1ccc(C(=O)N/C(=C\c2ccc(-c3ccc(Cl)cc3)o2)C(=O)NCCCN(C)C)cc1,3.98 µM (active),
OC(c1cc(-c2ccc(Cl)cc2)nc2ccccc12)C1CCCCN1 (configuration not stated),0.282 µM (active),
Cc1cc(F)ccc1S(=O)(=O)Nc1ccccc1C(=O)Nc1ccccc1-c1nc2ccccc2[nH]1,5.62 µM (active),
C=CCn1c(SCc2cc(=O)n3cc(C)ccc3n2)nnc1-c1ccc(F)cc1,14.1 µM (active),
CCC(=O)N1CCc2cc(S(=O)(=O)N3CCN(c4cc(Cl)ccc4C)CC3)ccc21,,-15.3%
Cc1c(/C=N/Nc2nc3ccccc3[nH]2)c2ccccc2n1C,0.708 µM (active),
Cc1nc([N+](=O)[O-])c(Br)n1CC(=O)c1ccc(Cl)cc1,10 µM (active),
COC(=O)c1ccc(NC(=O)c2cccc(NC(=O)c3ccccc3)c2)cc1,8.91 µM (active),

SMILES,Potency,"activity change, negative = inhibition"
CCOc1ccccc1CN1C(=O)NC(C)(c2ccccc2)C1=O (configuration not stated),,-30.8%
Cc1ccc(C)c(N2CCN(S(=O)(=O)c3ccc4c(c3)NC(=O)CS4)CC2)c1,11.2 µM (active),
Nc1cc[n+](CC(=O)c2ccc3c(c2)OCCO3)cc1,7.08 µM (active),
CN(CCc1ccccn1)C(=O)c1ccc(OC2CCN(CCc3ccccc3)CC2)cc1,14.1 µM (active),
CCC(C)(C)NC(=O)C(c1cccc(OC)c1OC)N(CC(C)C)C(=O)CCC(=O)Nc1cc(C)on1 (configuration not stated),10 µM (active),
O=C(O)CCc1ccc(-c2ccccc2)n1-c1ccc(C(=O)O)cc1,,1.49%
CC1CCC(NC(=O)CN(C)S(=O)(=O)c2ccc3c(c2)c(=O)n(C)c(=O)n3C)CC1 (configuration not stated),10 µM (active),
CCCCCn1c(=O)c2ccccc2n2c(CCl)nnc12,10 µM (active),
CC(C)CC1c2[nH]c3ccccc3c2CCN1CCCn1cccn1 (configuration not stated),12.6 µM (active),
Cc1ccc(N2C(=O)N3[C@H](c4ccc(F)cc4)[C@@H]4C(=O)N(C5CCCCC5)C(=O)[C@@H]4[C@]3(Cc3ccccc3)C2=O)cc1,5.62 µM (active),
COc1ccc(C2CC(c3cccs3)=NN2C(=O)CSc2nnc(N)s2)cc1OC (configuration not stated),14.1 µM (active),
Cc1ccc(S(=O)(=O)N2CCN(C(=O)c3cc(S(=O)(=O)N(C)C)ccc3N3CCCC3)CC2)c(C)c1,12.6 µM (active),
O=[N+]([O-])/C=C\c1ccc(N2CCCC2)c(F)c1,,-22.9%
Nc1ccc(-c2c3ccc(=O)cc-3oc3cc(O)ccc23)c(C(=O)O)c1,,3.65%
C=CCNC(=O)c1cnc2n(c1=O)CCS2,,-0.495%
O=C(COc1ccccc1)N1c2ccccc2Sc2ccccc21,14.1 µM (active),
Cc1cc(OCC(=O)N2CCCC2)cc(C)c1Cl,,-29.2%
CC(C)(C)C(=O)/C(=C\c1cccc([N+](=O)[O-])c1)n1cncn1,14.1 µM (active),
COc1ccc(C(=O)/C=C/c2cccnc2)c(OC)c1,7.94 µM (active),
CCOc1ccc(S(=O)(=O)N2CCN(C(=O)CCOc3ccccc3C)CC2)cc1,12.6 µM (active),
O=C(N/N=C/c1ccc([N+](=O)[O-])cc1)c1cccc(N2CCCC2=O)c1,11.2 µM (active),
CCOC(=O)C1CCCN(C(=O)c2cc3cc4ccc(OC)cc4nc3o2)C1 (configuration not stated),11.2 µM (active),
Cc1ccc(S(=O)(=O)Nc2cccc3cccnc23)c([N+](=O)[O-])c1,5.01 µM (active),
